From PubChem BioAssay
A selection: hits, their analogues and other compounds. The true share with any hit is near 0.61%.
BioA inh = M. tuberculosis BioA enzyme inhibitors, primary screen, biochemical, plate reader, single point, HTS. 7,8-diaminopelargonic acid synthase BioA (Mycobacterium tuberculosis). purified M. tuberculosis BioA enzyme. inhibition, % at 9.99 µM. hit rate 0.096% among 360,000. AID 602481, 2012; in the data active = inhibition above about 40%
TcdB inh = TcdB glycohydrolase inhibitors, primary screen, biochemical, single point, plate reader. Toxin B (Clostridioides difficile), P18177. TcdB glycohydrolase enzymatic assay. inhibition, % at 9.99 µM. hit rate 0.24% among 350,000. AID 652162, 2013; in the data active = inhibition above about 10%
Yp Topo-I inh = Yersinia pestis topoisomerase I inhibitors, primary screen, biochemical, cleavage product accumulation, plate reader, single point. activity, % at 10 µM. hit rate 0.064% among 360,000. DNA topoisomerase I (Yersinia pestis CO92). Y. pestis Topo-I cleavage product accumulation. AID 504884, 2011; in the data active = activity above about 50%, passing the limit was not always enough
FadD28 binding = inhibitors of FadD28 bisubstrate probe binding, primary screen, biochemical, fluorescence polarization, single point; hit rate 0.22% among 360,000; inhibition, % at 12.5 µM; AID 588549, 2011; in the data active = inhibition above about 8.5%, passing the limit was not always enough
Vc quorum ag = inducers of Vibrio cholerae quorum light production without autoinducers, primary screen, BH1578 luxS cqsA deficient, single point; activation, % at 18.7 µM; hit rate 0.16% among 350,000; AID 588436, 2011; V. cholerae BH1578 lux reporter, luminescence, 6 h; in the data active = activation mostly above about 9.7%, no sharp cut-off
The depositor's hits bear a star; i = inactive; / = no result shown; + = active, no number.

SMILES	BioA inh	TcdB inh	Yp Topo-I inh	FadD28 binding	Vc quorum ag
C[C@H]1CN([C@@H](C)CO)C(=O)c2cc(-c3ccc(C(=O)N(C)C)cc3)cnc2O[C@H]1CN(C)C(=O)c1ccncc1	-0.9	-3.9	/	/	/
CCc1ccc(Nc2n[n+](-c3ccccc3)c(-c3ccc(OC)c(Br)c3)s2)cc1	0.7	10.8*	-8.8	-3.2	-11.1
C[C@H](CO)N1C[C@H](C)[C@H](CN(C)Cc2ccncc2)Oc2ncc(C#CCC3CCCC3)cc2C1=O	-0.3	0.9	/	/	/
C[C@H]1CCCCO[C@H](CN(C)C(=O)c2ccccc2)[C@@H](C)CN([C@@H](C)CO)C(=O)c2cc(NC(=O)Nc3ccc(F)cc3)ccc2O1	-5.4	0.3	/	/	/
O=C(Oc1ccc(=O)n(-c2ccccc2)n1)c1ccc(Cl)cc1	0.6	/	-2.8	-7.1	i
CO[C@@H]1CN(C)C(=O)c2ccc(NC(C)=O)cc2OC[C@@H](C)N(Cc2cc(F)ccc2F)C[C@H]1C	0.7	-0.6	/	/	/
CC1(C)O[C@@H]2[C@H](O1)[C@@H](COS(=O)(=O)O)O[C@H]2n1c(=S)[nH]c2c(=O)[nH]c(N)nc21	-6.5	11.6*	-0.1	1.4	-0.8
COc1cc(/C=C(\C#N)C(=O)Nc2ccc3c(c2)OCCO3)ccc1O	/	15.1*	-11.6	-0.9	i
Cc1ccc(C(=O)c2sc3c(c2N)c(=O)[nH]c(=O)n3CCc2ccccc2)cc1	/	/	160.4*	0.1	-0.3
COc1ccc(NC(=O)CNc2ccccc2N2CCCC2=O)cc1S(=O)(=O)N1CCOCC1	0.1	0.5	3.0	10.2*	i
Cc1ccc(NC(=O)CNc2ccccc2N2CCCC2=O)cc1S(=O)(=O)N1CCOCC1	-0.5	0.1	2.5	21.3*	i
O=C(C[C@@H]1CC[C@H]2[C@@H](COC[C@H](O)CN2C(=O)c2cnccn2)O1)NCc1ccc(F)cc1	1.2	0.2	/	/	/
CCCNC(=O)C[C@@H]1C[C@@H]2c3cc(NC(=O)C4CCOCC4)ccc3O[C@@H]2[C@H](CO)O1	-0.4	0.4	/	/	/
O=C1COc2ccccc2N1Cc1ccccc1Cl	3.4	/	20.1	-4.1	16.7*
O=C(NCc1cccc(Cl)c1)C1Cc2c(-c3cccc(F)c3)ccnc2O1 (stereo not given)	0.8	1.8	24.2	-1.7	-0.3
Cc1ccccc1C1=C/C(=C(\SS/C(C(=O)c2ccc(OCC(=O)O)c(Cl)c2Cl)=C2\C=C(c3ccccc3C)SS2)C(=O)c2ccc(OCC(=O)O)c(Cl)c2Cl)SS1	/	-1.8	2.1	73.3*	i
N#C/C(=C\c1ccc(O)c(O)c1)C(=O)NCCc1ccccc1	1.0	-5.6	-4.7	11.1*	-1.2
Cc1ccc(C(=O)Nc2ccc(N3CCCCC3)cc2)cc1	-1.5	11.1*	7.9	-1.5	-0.2
CCOc1ccccc1-c1c2cc(O)c(=O)cc-2oc2cc(O)c(O)cc12	/	/	-3.0	130.7*	-4.2
COc1cccc(CN2CCCCN3[C@H](C2)[C@H](c2ccc(-c4cccnc4)cc2)[C@@H]3CO)c1	-1.8	1.7	/	/	/
COc1ccc(NC(=O)CN(C)C(=O)c2cccc(NS(=O)(=O)c3ccc(Br)cc3)c2)cc1	/	16.4*	24.6	-2.0	-0.6
O=C(CS(=O)(=O)Cc1ccccc1)Nc1ccc(S(=O)(=O)N2CCOCC2)cc1	-0.7	1.8	-6.1	-0.8	-0.3
COc1ccc(-c2ccc3c(c2)[C@H]2[C@H](CCN2C(=O)Cc2cccnc2)[C@@H](CO)N3C)cc1	1.1	10.8*	/	/	/
Cc1cc(=O)oc2c(CN3CCCCC3)c(O)ccc12	/	0.8	3.5	-1.9	i
O=c1c(-c2ccc(Cl)cc2)coc2c(CN3CCOCC3)c(O)ccc12	0.6	/	0.5	-2.1	0.8
SMILES	BioA inh	TcdB inh	Yp Topo-I inh	FadD28 binding	Vc quorum ag
Cc1c(CNC(=O)c2c([N+](=O)[O-])cnn2C)cnn1C	1.6	23.7*	0.6	0.2	i
Cc1nc(C)c(C(=O)Nc2cccc(F)c2)s1	47.1*	1.2	-0.7	-1.2	i
O=C(Nn1c(O)c(C=C2N=c3ccccc3=N2)sc1=S)c1ccccc1	-1.0	/	-22.3	14.5*	-1.8
S=c1[nH]c(-c2ccccc2)cs1	/	17.3*	-3.4	-0.3	i
COc1ccc(NC(=O)O[C@H](c2ccc(OC)c(O)c2)[C@@H](CCO)OC)cc1	-0.6	-0.6	/	/	/
COCC(=O)N1CCC2(CC1)CN(Cc1ccc3c(c1)OCO3)[C@H](CO)c1c2c2ccc(OC)cc2n1C	/	1.1	/	/	/
Oc1ccc(/C=N/Nc2nc(N3CCCC3)nc(N3CCCC3)n2)cc1O	0.7	21.0*	13.1	2.0	i
O=C(C[C@H]1C=C[C@@H](NC(=O)CN2CCOCC2)[C@H](CO)O1)NCc1cccc(F)c1	3.1	0.5	/	/	/
O=C(O)c1ccccc1NS(=O)(=O)c1ccc(NN=Cc2ccccc2F)c([N+](=O)[O-])c1	3.8	0.6	-4.6	4.6	-0.8
C[C@H](NC(=O)[C@H]1[C@H](CO)[C@H]2Cn3c(ccc(-c4cccnc4)c3=O)[C@@H]1N2C)c1ccccc1	-1.4	-0.1	/	/	/
COCCNC(=O)C[C@H]1CC[C@H](NS(=O)(=O)c2ccc(C)cc2)[C@H](CO)O1	0.0	-2.5	/	/	/
COc1ccc(C2=CC3=C(Br)C(=O)C(C)(OC(=O)C4CCCC4)C(=O)C3=CO2)cc1 (stereo not given)	0.3	/	-3.9	10.7*	2.7
CCOC(=O)C1=C(C)Nc2nnnn2C1c1ccc(OC)c(Br)c1 (stereo not given)	2.9	12.1*	1.3	-3.9	-0.1
CCOc1ccc(Oc2ccc(S(=O)(=O)N3CCOCC3)cc2NC(=O)C2=COCCO2)cc1	-2.0	2.5	62.0*	-0.5	i
O=C(Nc1ccccc1)N(CCN1CCOCC1)Cc1cccc(Cl)c1	/	-1.8	72.6*	-0.9	i
Cc1nc2sc(C(c3ccco3)N3CCN(c4ccccc4F)CC3)c(O)n2n1 (stereo not given)	0.6	/	4.3	-1.5	i
CC(=O)c1ccc2c(c1)C1C(Cl)C(Sc3ccccc3[N+](=O)[O-])CC1C(C(=O)O)N2 (stereo not given)	/	/	-28.1	20.4*	-0.2
CC(C)(C)OC(=O)NCCOCCOCCNc1ncnc2ccc(Br)cc12	/	-2.4	/	/	/
CN1N=C(N)c2cn(C3OC(COP(=O)(O)O)C(O)C3O)c3ncnc1c23 (stereo not given)	/	-14.9	9.1	4.8	50.0*
O=C1NC(=S)S/C1=C/c1ccc(OC(=O)c2ccco2)cc1	-0.7	-0.1	2.4	-1.2	-0.1
COC(=O)C1=C(c2ccc(F)cc2OCc2ccccc2)C[C@@H]2CC[C@H]1N2C(=O)NC(C)C	-0.8	2.2	13.2	-2.0	i
O=C(O)c1ccc(/C=N/NC(=S)NCCN2CCOCC2)cc1	-1.5	10.6*	1.2	-1.0	-0.4
Cn1c(SCc2nnc(-c3ccccc3)o2)nc2ccccc21	/	13.0*	6.8	-1.5	-0.3
FC(F)(F)c1nc(NCc2ccccc2)c2nnn(Cc3ccccc3)c2n1	0.8	0.6	-1.8	-1.5	0.8
